Compounds without any hit were thinned out: in the full panel of roughly 83,000, 20% have a hit.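 A percent growth of 40 corresponds to 60% growth inhibition; 0 means no net growth; -100 means all cells died. Active threshold: below 10.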 Unmarked numbers belong to inactive results. Activity calls are given as the source filed them.

Test systems include DU-145 prostate; K-562 leukemia; MALME-3M melanoma; MDA-MB-231 breast; RXF 393 renal; SF-268 CNS; SF-295 CNS; SF-539 CNS; UACC-257 melanoma; M14 melanoma; HCT-15 colon; HT29 colon; SNB-75 CNS; SNB-19 CNS; U251 CNS; PC-3 prostate; SK-MEL-5 melanoma; UACC-62 melanoma; LOX IMVI melanoma; SK-MEL-28 melanoma.
Common to all, as to assay: NCI-60 one-dose screen, 48 h (100 = growth as untreated, 0 = no growth, -100 = all killed)
Common to all, as to conditions: 10 µM

Take `COc1cc2c3c(cccc3c1)C(=O)N(CCN1CCCC1)C2=O`: the growth is 15.1% in the test with DU-145 prostate; 4.01% (active) in the test on K-562 leukemia; -21.7% (active) in the test on MALME-3M melanoma; 29.1% in the test on MDA-MB-231 breast; 10.9% in the test with RXF 393 renal; 28.2% with SF-268 CNS. Further, the growth was 40.2% in the test on SF-295 CNS; 30.1% with SF-539 CNS; -10.4% (active) in the test on UACC-257 melanoma; 25.7% with M14 melanoma; 20.1% with HCT-15 colon; 0.567% (active) in the test with HT29 colon. For the same compound, the growth was 23.5% in the test on SNB-75 CNS; 31.7% with SNB-19 CNS; 25.9% in the test on U251 CNS; 14.3% with PC-3 prostate; -33.3% (active) with SK-MEL-5 melanoma; -34% (active) in the test on UACC-62 melanoma. In addition, the results for the growth in the test on LOX IMVI melanoma and with SK-MEL-28 melanoma were -2.23% (active) and 19.1%, respectively.
Turning to `O=C(Cn1ccc(=O)[nH]c1=O)c1ccc([N+](=O)[O-])o1`, the growth was 92.3% in the test on DU-145 prostate; 83.6% with K-562 leukemia; 57.8% in the test on MALME-3M melanoma; 111% with MDA-MB-231 breast; 118% in the test on RXF 393 renal; 105% in the test with SF-268 CNS. The growth in the test on SF-295 CNS is 92.7%; with SF-539 CNS, 106%; in the test with UACC-257 melanoma it was 81.5%; with M14 melanoma, 91.4%; in the test on HCT-15 colon, 94.7%; in the test on HT29 colon, 101%. In addition, the growth in the test on SNB-75 CNS was 103%; with SNB-19 CNS, 120%; in the test on U251 CNS, 95.2%; in the test with PC-3 prostate, 85.8%; with SK-MEL-5 melanoma it was 90.7%; in the test on UACC-62 melanoma, 87%. For the same compound, the growth with LOX IMVI melanoma was 80%; with SK-MEL-28 melanoma, 95.3%.
Turning to `Nc1ccc(Sc2ccc3c4c2cccc4c(=O)n2c4ccccc4nc32)cc1`, the growth is 39.3% in the test with DU-145 prostate; 60.3% in the test with K-562 leukemia; 34% in the test on MALME-3M melanoma; 54.4% with MDA-MB-231 breast; 72.6% with RXF 393 renal; 59.4% in the test on SF-268 CNS. Also, the growth with SF-295 CNS was 12%; with SF-539 CNS it was 48.5%; in the test on UACC-257 melanoma it was 71%; in the test with M14 melanoma, 45.4%; in the test with HCT-15 colon, 40.5%; in the test with HT29 colon, 66.7%. The growth in the test on SNB-75 CNS is 43.7%; with SNB-19 CNS it was 46.3%; in the test on U251 CNS, 39.9%; in the test with PC-3 prostate, 50.4%; with SK-MEL-5 melanoma, 39.4%; in the test on UACC-62 melanoma, 31.9%. In addition, the growth in the test with LOX IMVI melanoma was 29.2%; with SK-MEL-28 melanoma, 73.7%.
In the case of `COc1ccc(-c2csc(NC(=O)CO[N+](=O)[O-])n2)cc1`, the growth in the test on DU-145 prostate is 106%; in the test on K-562 leukemia, 96.8%; with MALME-3M melanoma, 102%; in the test on MDA-MB-231 breast, 102%; with RXF 393 renal it was 125%; with SF-268 CNS it was 99.5%. In addition, the growth with SF-295 CNS was 101%; in the test with SF-539 CNS it was 98.7%; in the test with UACC-257 melanoma, 63%; in the test on M14 melanoma, 102%; in the test with HCT-15 colon it was 104%; in the test with HT29 colon, 105%. Besides, the growth in the test with SNB-75 CNS was 96.1%; in the test on SNB-19 CNS it was 102%; with U251 CNS, 98.6%; in the test with PC-3 prostate it was 80.7%; in the test with SK-MEL-5 melanoma, 30.3%; in the test on UACC-62 melanoma it was 101%. Besides, the growth with LOX IMVI melanoma was 88%; with SK-MEL-28 melanoma it was 105%.
Take `Cc1cc(/C=C2\SC(=Nc3ccccc3)N(C3CCCC3)C2=O)c(C)n1-c1ccc(Cl)cc1`: the growth in the test on DU-145 prostate was -79.1% (active); in the test on K-562 leukemia, -22.8% (active); in the test on MALME-3M melanoma, -72.8% (active); in the test on MDA-MB-231 breast, -53% (active); with RXF 393 renal, -90.2% (active); in the test with SF-268 CNS, -47.5% (active). In addition, the growth in the test with SF-295 CNS is -70.3% (active); with SF-539 CNS, -70.8% (active); in the test with UACC-257 melanoma, -70.8% (active); in the test on M14 melanoma, -69.9% (active); with HCT-15 colon, -28.2% (active); in the test with HT29 colon it was -65.8% (active). Also, the growth in the test on SNB-75 CNS is -51.3% (active); in the test on SNB-19 CNS it was -65.8% (active); in the test on U251 CNS, -91.1% (active); in the test with PC-3 prostate, -63.4% (active); with SK-MEL-5 melanoma, -97.9% (active); in the test with UACC-62 melanoma, -56.3% (active). Besides, the growth with LOX IMVI melanoma is -72.7% (active); in the test on SK-MEL-28 melanoma, -69.8% (active).
As for `CCC1(C)OC(=O)NC1=O` (stereo not given), the growth in the test with DU-145 prostate is 111%; in the test on K-562 leukemia it was 91.7%; in the test with MALME-3M melanoma, 106%; in the test with MDA-MB-231 breast, 109%; in the test with RXF 393 renal it was 121%; with SF-268 CNS, 103%. The growth in the test with SF-295 CNS is 103%; in the test on SF-539 CNS, 99.1%; in the test on UACC-257 melanoma it was 90.9%; in the test on M14 melanoma it was 97.2%; in the test on HCT-15 colon it was 100%; with HT29 colon, 99.9%. Further, the growth in the test on SNB-75 CNS is 100%; with SNB-19 CNS, 108%; with U251 CNS, 99%; in the test with PC-3 prostate, 79.3%; in the test with SK-MEL-5 melanoma, 98.2%; in the test on UACC-62 melanoma it was 103%. Moreover, the growth with LOX IMVI melanoma was 94.3%; with SK-MEL-28 melanoma, 108%.
Take `N#Cc1ccc(-n2cnc(NC(=O)[C@H]3CCN(C#N)C3)c2)cc1`: the growth is 29.7% with DU-145 prostate; 17.8% with K-562 leukemia; -14.1% (active) in the test with MALME-3M melanoma; 14.8% in the test with MDA-MB-231 breast; -54.8% (active) in the test on RXF 393 renal; 29.9% in the test on SF-268 CNS. For the same compound, the growth in the test on SF-295 CNS is 42%; in the test on SF-539 CNS it was -9.26% (active); in the test with UACC-257 melanoma, 42.3%; in the test on M14 melanoma, 29.1%; in the test with HCT-15 colon, 11.1%; with HT29 colon it was 15.6%. In addition, the growth in the test on SNB-75 CNS is -1.74% (active); in the test on SNB-19 CNS it was 35.1%; in the test with U251 CNS, 7.35% (active); in the test on PC-3 prostate, 32%; with SK-MEL-5 melanoma, 12.1%; in the test with UACC-62 melanoma, 18.8%. The growth with LOX IMVI melanoma was 16.5%; in the test with SK-MEL-28 melanoma, 36.4%.
On to `O=C(CSc1nnc(-c2ccc(Cl)cc2)o1)c1ccccc1`, for which the growth is 101% in the test on DU-145 prostate; 102% in the test on K-562 leukemia; 112% in the test with MALME-3M melanoma; 95.2% in the test on MDA-MB-231 breast; 99.9% with RXF 393 renal; 101% in the test on SF-268 CNS. In addition, the growth with SF-295 CNS was 100%; with SF-539 CNS it was 91.4%; in the test on UACC-257 melanoma it was 98.9%; in the test on M14 melanoma, 108%; with HCT-15 colon, 99%; in the test with HT29 colon it was 96.1%. Further, the growth with SNB-75 CNS is 98.3%; with SNB-19 CNS it was 101%; with U251 CNS, 96%; in the test with PC-3 prostate it was 86.9%; with SK-MEL-5 melanoma it was 91.7%; in the test on UACC-62 melanoma, 92.4%. Further, the growth in the test on LOX IMVI melanoma is 94.3%; in the test on SK-MEL-28 melanoma, 102%.

The record behind these values is PubChem BioAssay (NCI).
